Measurements published in PubChem BioAssay (NCATS).
“And” between values parts separate entries of the source, which are not always exact repeats. Identical values can stand only once. Records with an inconclusive call do not appear. The source made the active and inactive calls. Calls come from the whole dose curve; as a rule, active = well fitted inhibition curve with a large enough effect; inconclusive = small, poorly fitted or top-dose-only effect; inactive = flat fitted curve, though single readings scatter.

Biological target: Ubiquitin carboxyl-terminal hydrolase 1 (Homo sapiens) (UniProt O94782)
Sequence (O94782 whole entry, looked up): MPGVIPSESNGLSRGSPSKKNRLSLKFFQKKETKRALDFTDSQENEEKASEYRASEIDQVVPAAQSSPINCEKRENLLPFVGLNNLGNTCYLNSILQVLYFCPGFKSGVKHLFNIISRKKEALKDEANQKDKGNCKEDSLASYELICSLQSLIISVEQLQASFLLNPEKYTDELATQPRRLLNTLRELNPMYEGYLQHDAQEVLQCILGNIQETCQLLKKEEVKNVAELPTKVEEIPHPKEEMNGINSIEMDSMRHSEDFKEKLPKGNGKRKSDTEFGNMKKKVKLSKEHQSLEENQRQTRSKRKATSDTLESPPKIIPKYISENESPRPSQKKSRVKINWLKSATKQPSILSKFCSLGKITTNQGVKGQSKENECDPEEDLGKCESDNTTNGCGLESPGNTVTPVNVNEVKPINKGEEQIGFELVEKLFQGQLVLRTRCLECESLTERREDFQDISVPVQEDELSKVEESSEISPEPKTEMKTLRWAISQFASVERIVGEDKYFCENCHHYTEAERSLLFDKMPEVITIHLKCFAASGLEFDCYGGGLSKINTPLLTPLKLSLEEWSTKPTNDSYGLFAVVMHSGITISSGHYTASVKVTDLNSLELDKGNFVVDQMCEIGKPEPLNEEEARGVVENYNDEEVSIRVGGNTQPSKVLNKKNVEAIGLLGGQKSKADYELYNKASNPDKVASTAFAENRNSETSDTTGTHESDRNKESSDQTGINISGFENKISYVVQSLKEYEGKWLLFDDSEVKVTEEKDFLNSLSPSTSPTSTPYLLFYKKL
Experiment: Inhibitors of USP1/UAF1: Pilot qHTS (AID 504865); note: nearly all actives have a fitted effect of over 35% in size;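 for activity change, negative = inhibition: rhodamine fluorescence freed from ubiquitin-rhodamine substrate followed over time; top concentration of the series differs between compounds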
Conditions: purified USP1/UAF1, Ub-rhodamine cleavage fluorescence; series mostly up to 114 µM; activity change, negative = inhibition: at the top concentration
Outline: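 Kinetic fluorescence assay: 1nM USP1/UAF1, 15 min compound preincubation, then 150nM Ub-Rho; 480/540 nm.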
% is set by controls: 0 for no effect and ±100 for the full control effect; potency is the fitted concentration of half-maximal effect.

| Structure (SMILES) | activity change, negative = inhibition | Potency |
| --- | --- | --- |
| COc1cc(OC)cc(OC)c1 | -7.57% (inactive) |  |
| CN1C(CCl)Nc2cc(Cl)c(S(N)(=O)=O)cc2S1(=O)=O (stereo not drawn) | -8.1% (inactive) |  |
| COc1cccc(CCc2ccccc2OCC(CN(C)C)OC(=O)CCC(=O)O)c1 (stereo not drawn) | -6.92% (inactive) |  |
| CCN1CCC[C@H]1CNC(=O)c1c(OC)ccc(Br)c1OC |  | inactive |
| CN1CCN(C(c2ccccc2)c2ccccc2)CC1 | 9.97% [at 54.9 µM] (inactive) |  |
| CCCN1CCCC[C@H]1C(=O)Nc1c(C)cccc1C | -5.07% (inactive) |  |
| c1ccc(CNCCNCc2ccccc2)cc1 | 3.39% (inactive) |  |
| CC(C)N=C(N)/N=C(\N)Nc1ccc(Cl)cc1 | 1.38% [at 54.9 µM] (inactive) |  |
| CN=C(NC#N)NCCSCc1csc(N=C(N)N)n1 |  | inactive |
| Cc1c(C(C)C)c(=O)n(-c2ccccc2)n1C | -5.26% (inactive) |  |
| CCOC(=O)OC(C)OC1=C(C(=O)Nc2ccccn2)N(C)S(=O)(=O)c2ccccc21 (stereo not drawn) | 5.97% (inactive) |  |
| CN1CCC[C@@H]1c1cccnc1 | -0.742% (inactive) |  |
| CC(=O)N/N=C/c1ccc([N+](=O)[O-])o1 | -14.4% (inactive) |  |
| O=C(Nc1ccc(Cl)c(Cl)c1)C1CC1 | -9.07% (inactive) |  |
| CCCOC(C(=O)OC1CCN(C)CC1)(c1ccccc1)c1ccccc1 | -14.9% (inactive) |  |
| COc1ccc(/C=C/C(=O)c2ccc(OC)cc2OC)cc1 | -7.95% (inactive) |  |
| Cc1cccn2c(=O)c(-c3nnn[nH]3)cnc12 | -6.1% (inactive) |  |

| Structure (SMILES) | activity change, negative = inhibition | Potency |
| --- | --- | --- |
| O=C1[C@H]2CCCC[C@H]2C(=O)N1CCCCN1CCN(c2nsc3ccccc23)CC1 | -12.2% (inactive) |  |
| CCCCN1CCCC1C(=O)Nc1c(C)cc(C)cc1C (stereo not drawn) | 1.06% (inactive) |  |
| C[C@@H](CN(C)C)CN1c2ccccc2Sc2ccccc21 | 2.1% [at 54.9 µM] (inactive) |  |
| CCOc1ccc2nc3cc(N)ccc3c(N)c2c1 |  | 50.1 µM (active) |
| O=C1c2ccccc2C(=O)C1c1ccccc1 | 3.69% [at 54.9 µM] (inactive) |  |
| NC(CS)C(=O)O (stereo not drawn) | -6.58% (inactive) |  |
| CN(C(=O)CN(CCO)CC(=O)N(C)C(C)(C)Cc1ccccc1)C(C)(C)Cc1ccccc1 | -11.6% [at 54.9 µM] (inactive) |  |
| NC(=NCCCCCCN=C(N)/N=C(\N)Nc1ccc(Cl)cc1)/N=C(\N)Nc1ccc(Cl)cc1 |  | 56.2 µM (active) and 50.1 µM (active) |
| NCCC(O)(P(=O)(O)O)P(=O)(O)O | -0.188% (inactive) |  |
| CCN(CC)CCOC(=O)C(c1ccccc1)C1CCCCC1 (stereo not drawn) | -10.1% (inactive) |  |
| O=C(COc1ccc(Cl)cc1)N1CCN(Cc2ccc3c(c2)OCO3)CC1 |  | inactive |
| CC(=O)Nc1c(I)cc(I)c(C(=O)O)c1I | -10.8% (inactive) |  |
| CC(C)(CO)[C@@H](O)C(=O)NCCCO |  | inactive |
| OCc1ccccc1O | -10.9% (inactive) |  |
| Cc1c(C(N)=O)cc([N+](=O)[O-])cc1[N+](=O)[O-] | -8.94% (inactive) |  |
| NC(=O)C(=O)N/N=C/c1ccc([N+](=O)[O-])o1 | -1.33% (inactive) |  |
